These results are taken from PubChem BioAssay AID2216 (Broad Institute, 2009).

In all, about 300,000 compounds went through this assay and about 3,300 (1.1%) were called active. Not shown: some 6% with an inconclusive outcome.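 Rule for the calls: active = more than half of the replicate wells show a fall in the fluorescence ratio signal beyond about 16% (limit read from the data, passing the limit was not always enough); inconclusive = exactly half of the replicate wells pass the set limit; inactive = fewer than half of replicates pass the limit.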 The entries come from a sample that favours actives as a whole.

The experiment relates to Ran GTPase (GTP-bound) - importin-beta complex. The experiment can be described thus: inhibitors of RanGTP-importin-beta interaction, primary screen, biochemical, FRET, CFP-Ran, YFP-importin-beta, homogeneous (AID 2216).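 Note: 0% = DMSO wells and 100% = Ran loaded with GDP instead of GTP.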 As to conditions: cell-free CFP-Ran/YFP-importin-beta FRET ratio; hits give high values; concentration not given here.
In general, inhibition refers to the relative decrease from the control value, in per cent. `O=C(CNC(=O)C12CC3CC(CC(C3)C1)C2)OCC(=O)N1CCCCC1`: the inhibition is 9.25% (inactive).
Under `Cc1ccc(-n2nc3cc(Cl)c(NC(=O)c4ccco4)cc3n2)cc1` stands -2.85% (inactive).
For the molecule `Cc1cc2nc3c(=O)n(Cc4ccccc4)c(=O)[nH]c3nc2cc1N`, the inhibition is -261% (inactive).
Take `O=S(=O)(c1cccc(Cn2nnc(-c3ccc(F)cc3)n2)c1)N1CCOCC1`: the inhibition is 5.68% (inactive).
Consider `CC(=O)Nc1cc2ccc(OC(C)=O)cc2oc1=O`, for which the inhibition is 33.6% (active).
With `CSCCC(NC(=O)COc1ccccc1)C(=O)OCCOc1ccc(F)cc1` (stereo not drawn), the inhibition was 6.76% (inactive).
Under `COc1ccc(CCn2c(=N)c(C(=O)NCc3ccco3)cc3c(=O)n4cccc(C)c4nc32)cc1` stands 21.1% (active); under `CCCCN1C(N)=NC[C@@H]1CC1CCCCC1`, 0.418% (inactive); under `O=C1c2ccccc2C(=O)c2c1cccc2N1CCN(C/C=C/c2ccccc2)CC1`, -1.77% (inactive).
Take `COc1ccccc1C(=O)NC(=O)COC(=O)c1ccco1`: the inhibition is 1.31% (inactive).
Take `Cc1cc(NC(=O)COc2ccc(Cl)cc2Cl)n(CCC#N)n1`: the inhibition was 0.324% (inactive).
In the case of `O=c1[nH]snc1-c1c(Cl)cccc1Cl`, the inhibition was 2.52% (inactive).
With `Cn1cnnc1SCc1nnc(-c2ccccc2Br)o1`, the inhibition was 2.51% (inactive).
On to `COc1ccc(CCNC(=O)c2ccccc2OCc2ccccc2)cc1`, for which the inhibition was 2.59% (inactive).
Under `O=C1c2ccccc2S(=O)(=O)N1CC(O)Cn1c2ccccc2c2ccccc21` (stereo not drawn) stands 3.48% (inactive); under `O=C(Nc1ccccc1)c1ccc(NC(=O)c2cccs2)cc1`, -0.113% (inactive).
Under `CCOC(=O)c1c(-c2ccccc2)oc2ccc(OCC(N)=O)cc12` stands 0.113% (inactive); under `CC(C)Cn1c(N)c(C(=O)NCc2cccs2)c2nc3ccccc3nc21`, 73.8% (active); under `CCOC(=O)C1=C(N)N(c2ccc(C)cc2)C2=C(C(=O)CCC2)C1c1cccs1` (stereo not drawn), 1.06% (inactive).
Under `CCCCN(C(=O)c1ccc(S(=O)(=O)N2CCOCC2)cc1)C1CCS(=O)(=O)C1` (stereo not drawn) stands -4.84% (inactive); under `COc1ccc(C2CC(c3cccs3)=NN2C(=O)CCC(=O)O)cc1OC` (stereo not drawn), -4.44% (inactive).
For `O=S(=O)(NCCNS(=O)(=O)c1ccccc1)c1ccccc1`, the inhibition is 1.2% (inactive).
`COC(=O)c1ccc(C(=O)OC)c(NC(=S)N2CCCCC2)c1`: the inhibition is 55.3% (active).
As to `CCOC(=O)c1cc2occc2n1CC(=O)N1CCN(C(=O)c2ccco2)CC1`, the inhibition was -1.58% (inactive).
Under `COc1ccc(C(=O)OCC(=O)c2ccc(Cl)s2)c(OC)c1OC` stands 0.711% (inactive); under `CCOC(=O)C1(Cc2cccc(OC)c2)CCN(Cc2csc(C(C)=O)c2)CC1`, 33.4% (active).
`CC(=O)C12CC(C)=C(C)CC1CC1C3CCC4=CC(=O)CCC4(C)C3CCC12C` (stereo not drawn): the inhibition was 1.03% (inactive).
Turning to `COCCN1C(=O)N[C@@H](CCc2ccccc2)[C@H](C(C)=O)[C@H]1C`, the inhibition was -2.31% (inactive).
`CCN(CC)c1ccc2cc(C(=O)O)c(=O)oc2c1`: the inhibition was 153% (active).
As for `COc1ccc(C(CNC(=O)c2ccc(S(=O)(=O)Nc3ccccc3C)cc2)N2CCOCC2)cc1` (stereo not drawn), the inhibition was 0.862% (inactive).
Take `CSc1nsc(NC(=O)Nc2ccccc2)n1`: the inhibition is 1.6% (inactive).
Under `COC(=O)CSc1nc2ccccc2c(=O)n1Cc1ccccc1` stands 5.12% (inactive).
Under `CCOC(=O)NC(=O)/C(C#N)=C\c1ccccc1` stands 5.82% (inactive).
Under `COc1ccc(Nc2ncnc3sc(C)cc23)cc1` stands -4.52% (inactive); under `COC(=O)Cc1cc(=O)oc2c(C)c(O)ccc12`, 60.4% (active).
With `CCN(CC)c1ccc2cc(C(N)=O)/c(=N\NC(=O)c3ccncc3)oc2c1`, the inhibition is 135% (active).
For the molecule `Cc1ccc(S(=O)(=O)NCC(=O)N2CCN(c3ccccn3)CC2)cc1`, the inhibition is -4.7% (inactive).
For `COc1ccc(NC(=O)CN(C)C(=O)c2n[nH]c3ccccc23)cc1`, the inhibition was -0.623% (inactive).
As for `COc1cccc(/C=C2\C=C(c3ccc(C)cc3)OC2=O)c1OC(C)=O`, the inhibition was 20.6% (active).
Under `Cc1cc(=O)oc2cc(NC(=O)C(C)Oc3ccccc3)ccc12` (stereo not drawn) stands 3.05% (inactive).
On to `COc1ccc(/C=C(\C#N)C(=O)ONC2=NCCCCC2)cc1`, for which the inhibition was 2.96% (inactive).
With `O=C(c1cn2ccccc2n1)N1CCc2c([nH]c3ccccc23)C1c1ccccn1` (stereo not drawn), the inhibition is 3.68% (inactive).
Take `O=S(=O)(Nc1ccc(O)c2ccccc12)c1ccc(OC(F)(F)F)cc1`: the inhibition was 2.4% (inactive).
Take `CCOc1ccc(CCNC(=O)COC(=O)c2c(OC)cccc2OC)cc1OCC`: the inhibition is 1.08% (inactive).
As for `O=C(CSc1nc(=O)n2ccccc2n1)Nc1ccc2c(c1)OCCO2`, the inhibition is 0.244% (inactive).
As for `COc1ccc2nc(N3CCCC(O)C3)c(C#N)cc2c1` (stereo not drawn), the inhibition was 57.2% (active).
Under `Cc1ccnc(NC(=O)c2ccco2)n1` stands -1.58% (inactive); under `CCC(c1nnc(SCC(=O)NNC(=O)c2ccccc2)n1Cc1ccccc1)N(C)C` (stereo not drawn), -5.06% (inactive).
Take `CCN(CCCNC(=O)c1ccc2c(c1)NC(=O)CN2C)c1cccc(C)c1`: the inhibition was 20.7% (active).
In the case of `CCOC(=O)c1oc2c(CN3CCN(CCO)CC3)c(O)c(CC)cc2c(=O)c1-c1nc2ccccc2s1`, the inhibition was 16.5% (active).
In the case of `CCN(CC(=O)Nc1c(F)cccc1F)C(=O)C1CCC1`, the inhibition was 0.154% (inactive).
Under `Cc1ccc(-c2nc3ccccc3[nH]c2=O)cc1` stands 3.42% (inactive); under `COC(=O)Cc1ccc(OCC(=O)Nc2ccc(OC(F)(F)F)cc2)cc1`, -0.217% (inactive).
Turning to `CCOc1ccc(N2CC(C(=O)NCc3ccccn3)CC2=O)cc1` (stereo not drawn), the inhibition is -1.93% (inactive).
Take `CN(C)N1C(N)=C(C#N)C(c2ccc(Br)cc2)C2=C1CCCC2=O` (stereo not drawn): the inhibition is -0.393% (inactive).
Regarding `O=C1C=C(c2ccccc2)CCC1`, the inhibition is 3.08% (inactive).
On to `O=C(N/N=C/c1ccccn1)c1ccc(S(=O)(=O)N2CCCCCC2)cc1`, for which the inhibition is 3.77% (inactive).
Take `C=C(C)CNC(=O)c1ccc(OC2CCN(C(=O)COC)CC2)cc1`: the inhibition is -0.667% (inactive).
In the case of `Cc1sc(NC(=O)c2ccc3ncsc3c2)c(C(N)=O)c1C`, the inhibition is 7.92% (inactive).
Under `CCCCCOc1ccc(CSC2=NCCN2)cc1[N+](=O)[O-]` stands -3.18% (inactive); under `CC1CC(=O)N(CC(=O)Nc2cccc(Cl)c2)c2ccccc2S1(=O)=O` (stereo not drawn), 18.5% (active); under `COc1ccc(CNc2nnnn2C)cc1`, 0.267% (inactive).
For `COc1ccc(C2C(C#N)=C(N)N(c3ncn[nH]3)C3=C2C(=O)CCC3)cc1` (stereo not drawn), the inhibition is 2.61% (inactive).
On to `COc1ccc(CN2[C@@H](CC(=O)O)c3cc(F)ccc3S2(=O)=O)cc1`, for which the inhibition was 3.99% (inactive).
Regarding `O=C(N/N=C/c1cccnc1)c1cc2ccccc2cc1O`, the inhibition is -5.78% (inactive).
Turning to `COc1ccccc1NS(=O)(=O)c1ccc(C(=O)N2CCN(c3ccccc3O)CC2)cc1`, the inhibition was 1.18% (inactive).
For `CCOc1ccccc1C1C(C(=O)OC)=CN(C)C=C1C(=O)OC`, the inhibition is 118% (active).
Regarding `Fc1ccc(NC(=S)N2CCc3[nH]c4ccccc4c3C2)cc1`, the inhibition is 9.84% (inactive).
In the case of `O=C(CSc1ccccn1)N1CCN(S(=O)(=O)c2ccc(Cl)cc2)CC1`, the inhibition was -1.48% (inactive).
Take `N#C/C(=C\c1ccc(N2CCOCC2)o1)C(=O)N1CCOCC1`: the inhibition is 56.4% (active).
Regarding `Cc1cccn2c(=O)c3cc(C(=O)NC4CCCCC4)sc3nc12`, the inhibition is 2% (inactive).
With `O=C(O)c1ccccc1CSc1nc2ccccc2s1`, the inhibition was -3.5% (inactive).
Under `CS(=O)(=O)N(CC(=O)N1CCc2ccccc2C1)c1ccc(Br)cc1` stands 0.322% (inactive).
For `COc1cc(C2C(C(=O)c3ccc(C)o3)=C(O)C(=O)N2CCc2ccccc2)ccc1O` (stereo not drawn), the inhibition was -0.99% (inactive).
On to `Cc1ccc(OCCNC(=O)CNC(=O)c2ccc(C)c(C)c2)cc1`, for which the inhibition is 4.18% (inactive).
With `Cc1nc(-c2ccc(F)cc2)c(CC(=O)Nc2cc(S(=O)(=O)N3CCCCC3)ccc2C)s1`, the inhibition was 1.23% (inactive).
On to `O=C(CSc1n[nH]c(-c2cccs2)n1)N1CCCCC1`, for which the inhibition was -0.392% (inactive).
Take `CCCN(CCC)C(=S)Nc1cc(C(=O)OC)ccc1C(=O)OC`: the inhibition is 41% (active).
Under `COc1cc(/C=C(\C#N)c2nc3ccccc3[nH]2)ccc1O` stands -13.2% (inactive); under `COc1ccc(C2C(C#N)=C(N)Oc3cc(N)ccc32)cc1OC` (stereo not drawn), 70.8% (active).
As to `CS(=O)(=O)c1ccc(Cl)c(NC(=O)COC(=O)c2ncc(Cl)c(Cl)c2Cl)c1`, the inhibition is -0.161% (inactive).
For the molecule `CCCCOc1ccc(CSC(=N)N)cc1[N+](=O)[O-]`, the inhibition is -0.296% (inactive).
In the case of `CCOC(=O)/C(C#N)=C/c1ccc(OCC(=O)Nc2ccccc2)c(OC)c1`, the inhibition is 1.23% (inactive).
On to `CCN(CCCNC(=O)CCn1c(=O)[nH]c2ccsc2c1=O)c1ccccc1`, for which the inhibition was 8.57% (inactive).
As to `CCc1nnc(NS(=O)(=O)c2ccc(NC(=O)c3cccc(OC(F)(F)C(F)F)c3)cc2)s1`, the inhibition is -0.123% (inactive).
Turning to `O=C(CN1CCOCC1)Nc1c(-c2ccccc2)c2cc(Br)ccc2[nH]c1=O`, the inhibition is -3.33% (inactive).
In the case of `CC(C)(C)OC(=O)c1c(N)n(CCCN2CCCC2=O)c2nc3ccccc3nc12`, the inhibition was 41.8% (active).
Under `CCOC(=O)N1CCN(Cc2nnc(-c3ccccc3Cl)o2)CC1` stands -2.66% (inactive); under `O=C(Cc1ccc(S(=O)(=O)N2CCOCC2)s1)NCCOc1ccccc1F`, 0.747% (inactive); under `Cc1cc(NC(=O)CCS(=O)(=O)c2ccc(F)cc2)no1`, -2.56% (inactive).
Turning to `Cc1ccc(S(=O)(=O)n2cccc2CO)cc1`, the inhibition is -0.413% (inactive).
Under `CCCCn1c(N)c(N(CC(C)C)C(=O)c2cccc(S(=O)(=O)N3CC(C)OC(C)C3)c2)c(=O)[nH]c1=O` (stereo not drawn) stands -2.71% (inactive); under `CCOc1ccc2nc(NCCNS(=O)(=O)c3ccccc3)c(C#N)cc2c1`, 127% (active).
